Results on 53 molecules are retold here after ChEMBL document CHEMBL4513216, “Probing the Open Global Health Chemical Diversity Library for Multistage-Active Starting Points for Next-Generation Antimalarials” (ACS Infect Dis, 2020).

Each structure is given as a SMILES string. The campaign covered roughly 65,000 compounds. About 2,100 (3.2%) showed an effect of 50% or more. The median lay at about -52%. Shown is part of a subset that was picked to be rich in strong results.

This experiment relates to Plasmodium falciparum. Put plainly: Screen against P. falciparum Asexual Blood Stage (ABS), at 5uM. It counts as functional, Dd2. The following applies: tested at 5 uM.
`CC(C)[C@H]1CN(C2Cc3ccccc3C2)C[C@@H]1NS(=O)(=O)N(C)C`: the INHIBITION amounted to 61.6%. Consider `N#Cc1ccc(N2CCCC3(CCN(c4cccnc4)CC3)C2)cc1`, for which the INHIBITION is on record as -71.3%. For `COc1cc(C(=O)NS(=O)(=O)c2cncc(Br)c2)ccc1C`, the INHIBITION is -28.1%. Take `COc1ccc(Oc2nccc3occc23)cc1CN1CCCC1`: the INHIBITION is given as 61.8%. As for `COc1cc(Cl)cc(CN2CCCC(N3CCOCC3)C2)c1OC` (stereo not drawn), the INHIBITION is recorded as -126%. For `O=C1NCC2(CCCN(CCc3ccccc3)C2)Oc2ccccc21` (stereo not drawn), the INHIBITION came out at 51.7%.

With `Cc1[nH]/c(=N\C(=O)c2csc(NC3CCCC3)n2)sc1C`, the INHIBITION stood at 50%. Turning to `CCOCC1CN(C2CCCC2)Cc2cnn(CC3CCOCC3)c21` (stereo not drawn), the INHIBITION worked out at -1.53%. Consider `C=Cc1ccc(CN2C(=O)C3(CCNCC3)Nc3ccccc32)cc1`, for which the INHIBITION was found to be 87.7%. Turning to `CN1C(=O)CCC12CCC(NCc1ccsc1)CC2` (stereo not drawn), the INHIBITION is -30.4%. `Cc1ccc(CN(Cc2nc3c(cnn3C)c(=O)[nH]2)C(C)C)s1`: the INHIBITION is reported as -67.1%. Turning to `CC(C)(O)CN1CCN(C(=O)c2cnn(-c3ccccc3F)c2)CC1`, the INHIBITION is reported as -73.1%. Consider `CCC(NC(N)=O)c1ccccc1OCC(=O)N1CCCC1` (stereo not drawn), for which the INHIBITION was -37.9%. Consider `Cc1cc(N2CCC(Cc3ccccc3)CC2)nc(-c2ccncc2)n1`, for which the INHIBITION is reported as -64.9%. Then `CCc1c(C)nc2cc(C3CCN(Cc4ccc(F)cc4)C3)nn2c1O` (stereo not drawn), with 14.3%; and `CC1COC2(CCN(C(=O)Cc3ccncc3)CC2)C1` (stereo not drawn), with -78.3%.

Regarding `O=C(NCCN1CCCCC1)c1scnc1Cl`, the INHIBITION was -130%. In the case of `CC1CCN(CCCNS(=O)(=O)c2cccc(F)c2)CC1`, the INHIBITION came out at 54.9%. For `c1ccc(Oc2cc(CNCC3CNc4ccnn4C3)ccn2)cc1` (stereo not drawn), the INHIBITION turned out to be 53.3%. `Cc1ccc(NC2CCN(C(=O)c3cccc4[nH]ncc34)CC2)nn1`: the INHIBITION is recorded as -12.4%. `CCOCC1CN(C(=O)C2CCOCC2)Cc2cnn(C)c21` (stereo not drawn): the INHIBITION is -57.8%. The figure for `CCc1c(C)sc2c1c(N)nc(=O)n2CCN(C)C` is 17.4%; for `Cc1cccc(N2CC3(CCN(Cc4nccn4C)C3)CC2=O)c1` (stereo not drawn) it is -54.9%; for `Cc1noc(C)c1-c1cccc(CC2CCN(C(=O)c3cscn3)C2)n1` (stereo not drawn) it is -100%. On to `CCCOc1ncccc1CNc1nnc(C)c(C)c1C#N`, for which the INHIBITION is -121%. `N#Cc1ccc(C(=O)N2CCC(c3ncc[nH]3)CC2)cn1`: the INHIBITION is reported as -111%.

As to `O=C(NCc1cccnc1-n1cncn1)c1ccncc1`, the INHIBITION is given as -55.2%.

Take `COc1ccccc1CN1CC(OC)CN(C(=O)OCC(C)C)CC1=O` (stereo not drawn): the INHIBITION stood at -40.4%.

For the molecule `COCC(=O)N1C[C@@H]2CCCO[C@@H]2[C@H](N(C)Cc2ccco2)C1`, the INHIBITION is on record as -22.6%. Regarding `CC(C)CCN1CCc2nc(N3CCOCC3)nc(NC(C)C)c2C1`, the INHIBITION came out at 8.26%. For `CC1CCN(c2nc3c(cnn3-c3ccccc3)c(=O)[nH]2)CC1`, the INHIBITION is -6.59%. Then `Cc1ccc2ncccc2c1CN1CC[C@H](N(C)C)[C@H](CCC(=O)O)C1`, with -3.92%; and `c1ccc(CN2CCC3(CC2)CCN(c2ccccn2)C3)nc1`, with 3.14%; and `Cc1cccc(N2CCOCC3(C2)CN(c2cncnc2)C(=O)CO3)n1` (stereo not drawn), with -66.1%. The figure for `CN1CC2(CCN(c3nc(N)nc4c3CCNC4)CC2)OC1=O` is -71.4%; for `CC(C)c1nnc2n1CCN(Cc1ccc3c(c1)OCCO3)C2` it is -93.4%; for `CCCc1nc2c(c(C)c(C)n2Cc2cccnc2)c(N)c1CC` it is 65%.

`COc1c(CNC2CCc3c(Cl)cccc32)c(C)nn1C` (stereo not drawn): the INHIBITION turned out to be 62.6%. For the molecule `Cc1ccc2nc(C3CCCN3Cc3nnc(C)s3)[nH]c2c1` (stereo not drawn), the INHIBITION was -102%.

In the case of `CCC(NC(=O)CN(C)Cc1ccc(C)o1)c1ccc(Br)cc1` (stereo not drawn), the INHIBITION was 37.3%. For the molecule `COc1cccc(Cn2cc(N3C(=O)CCC3=O)cn2)c1`, the INHIBITION is recorded as -83.8%. The figure for `CCn1ncc2c1CN(CCc1cccc(Cl)c1)CC2COC` (stereo not drawn) is -27.5%; for `Cc1cc(CN(C)Cc2ccccc2N2CCCCC2)n[nH]1` it is 67.5%; for `c1cncc(-c2noc(CNc3ncnc4c3CCNCC4)n2)c1` it is -88.2%. Take `CC(=O)N1CCO[C@@H]2CN(S(=O)(=O)c3ccccc3F)C[C@@H]2C1`: the INHIBITION was -67.6%. Then `O=C(NCC(O)COc1ccccc1)Nc1nncs1` (stereo not drawn), with -50.2%; and `Cn1ccc2c(cnc3nc(-c4ccncc4)nn32)c1=O`, with -169%; and `Cc1ccc(CN2CCCC3(CCN(Cc4ccoc4)CC3)C2)cc1`, with 79.8%.

In the case of `N#Cc1ccc(N2CCCC3(CCN(c4cncnc4)C3=O)C2)nc1` (stereo not drawn), the INHIBITION stood at -38.5%. `CCn1c(CN(C)Cc2csc(C)n2)nc2cc(F)ccc21`: the INHIBITION was 61%. Then `CNc1cc2c(nn1)CCN(C(=O)c1ccc3c(c1)OCO3)C2`, with -135%; and `CCN(CC)C(CNCc1ccc(O)cc1)c1ccco1` (stereo not drawn), with 40.1%. Take `O=C(c1cocn1)N1C[C@@H]2CN(Cc3ccco3)CCO[C@@H]2C1`: the INHIBITION is reported as -6.8%.
